Source: PubChem BioAssay (NCATS)
Inconclusive results are not listed. Active and inactive are the calls of the source. Unless noted, calls follow the shape of the dose curve; as a rule, active = well fitted curve in the direction sought with a large enough effect; inconclusive = small, poorly fitted or top-dose-only effect, or another doubt; inactive = no such curve, though single readings can be large; an effect the other way counts as inactive or inconclusive.

What was measured:
[1] = target: Lysosomal acid glucosylceramidase (Homo sapiens) (UniProt P04062); assay: Glucocerebrosidase-p2 (AID 348; in the data active = potency below about 10 µM; also: potency is read from the fitted curve at half-maximal effect); details: purified GBA, blue fluorogenic substrate, 40 min
Procedure, shortened: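 Compounds titrated from 0.6 nM upwards against 0.2 nM enzyme in pH 5.9 citric acid/KH2PO4, taurocholate, tween-20; blue fluorogenic substrate 80 uM, 40 min room temperature, stopped and read Ex 365/Em 440 for AC50.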

[2] = AP1 Signaling Pathway (AID 357; active = well fitted curve in either direction with a large enough effect, not every such curve was filed as active;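 also: ME-180 reporter cells stimulated with EGF at its EC50 level; % is scaled to controls: 0 for no effect and ±100 for the full control effect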); details: ME-180 AP-1-bla reporter, EGF-induced, beta-lactamase ratio, 5 h; at 7.69 µM (top of the series) unless noted
Procedure, shortened: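 Read-out was the 460nm/530nm emission ratio (excitation 405nm) after CCF4 loading for 2.5 hours at room temperature. Cells carried an AP-1-driven beta-lactamase reporter, were stimulated with EC50 EGF plus compound for 5 hours, and AC50 values came from titrations.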

[3] = target: Cytochrome P450 1A2 (Homo sapiens) (UniProt P05177); assay: p450-cyp1a2 (AID 410; calls by dose curve; also: potency is read from the fitted curve at half-maximal effect;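 as to activity change, negative = inhibition: -100% = full effect of reference inhibitor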); details: recombinant CYP1A2, luciferin-ME demethylation, luminescence; series mostly up to 57 µM
Sequence of Cytochrome P450 1A2 (Homo sapiens) (P05177 whole entry, looked up): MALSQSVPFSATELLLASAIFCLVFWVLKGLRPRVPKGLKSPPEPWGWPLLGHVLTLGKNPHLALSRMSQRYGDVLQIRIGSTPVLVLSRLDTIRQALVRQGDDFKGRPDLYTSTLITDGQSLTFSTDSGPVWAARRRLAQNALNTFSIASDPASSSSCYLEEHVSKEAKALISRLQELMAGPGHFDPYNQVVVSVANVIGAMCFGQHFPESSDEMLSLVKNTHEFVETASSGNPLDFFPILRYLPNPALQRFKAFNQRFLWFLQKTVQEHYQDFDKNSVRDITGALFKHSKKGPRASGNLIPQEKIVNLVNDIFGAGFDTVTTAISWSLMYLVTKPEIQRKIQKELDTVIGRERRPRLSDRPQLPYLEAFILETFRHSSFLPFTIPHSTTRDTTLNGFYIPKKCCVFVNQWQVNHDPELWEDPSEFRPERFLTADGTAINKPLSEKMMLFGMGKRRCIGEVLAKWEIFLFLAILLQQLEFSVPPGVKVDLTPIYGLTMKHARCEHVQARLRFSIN
Procedure, shortened: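 Inhibition was calculated relative to 57 uM furafylline (full inhibition). The reaction used human CYP1A2 at 20nM with Luciferin-ME at its Km, 100uM, driven by an NADPH-regenerating system for 60 min at room temperature.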

[4] = Stat Signaling Pathway (AID 446; active = well fitted curve in either direction with a large enough effect, not every such curve was filed as active;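 also: ME-180 cervical cancer cells given 40 pM IL-6 alongside compound; SIE-controlled beta-lactamase reporter measured as 460/530 nm FRET emission ratio; % is scaled to controls: 0 for no effect and ±100 for the full control effect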); details: ME-180 (cervical carcinoma) SIE beta-lactamase reporter, IL-6 stimulated, 5 h; at 7.69 µM (top of the series) unless noted
Procedure, shortened: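 IL-6/STAT signaling read in ME-180 cells via an SIE beta-lactamase reporter. Stimulus was 40 pM IL-6 (its AC50) for 5 hrs, so both activation and inhibition register.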

[5] = target: Glucocorticoid receptor (Homo sapiens) (UniProt P04150); assay: GR-EFC Redistribution (AID 451; calls by dose curve; also: potency is read from the fitted curve at half-maximal effect); details: CHO-K1 GR-EFC translocation, beta-gal luminescence, 2 h
Sequence of Glucocorticoid receptor (Homo sapiens) (P04150 whole entry, looked up, the tested form may be a part): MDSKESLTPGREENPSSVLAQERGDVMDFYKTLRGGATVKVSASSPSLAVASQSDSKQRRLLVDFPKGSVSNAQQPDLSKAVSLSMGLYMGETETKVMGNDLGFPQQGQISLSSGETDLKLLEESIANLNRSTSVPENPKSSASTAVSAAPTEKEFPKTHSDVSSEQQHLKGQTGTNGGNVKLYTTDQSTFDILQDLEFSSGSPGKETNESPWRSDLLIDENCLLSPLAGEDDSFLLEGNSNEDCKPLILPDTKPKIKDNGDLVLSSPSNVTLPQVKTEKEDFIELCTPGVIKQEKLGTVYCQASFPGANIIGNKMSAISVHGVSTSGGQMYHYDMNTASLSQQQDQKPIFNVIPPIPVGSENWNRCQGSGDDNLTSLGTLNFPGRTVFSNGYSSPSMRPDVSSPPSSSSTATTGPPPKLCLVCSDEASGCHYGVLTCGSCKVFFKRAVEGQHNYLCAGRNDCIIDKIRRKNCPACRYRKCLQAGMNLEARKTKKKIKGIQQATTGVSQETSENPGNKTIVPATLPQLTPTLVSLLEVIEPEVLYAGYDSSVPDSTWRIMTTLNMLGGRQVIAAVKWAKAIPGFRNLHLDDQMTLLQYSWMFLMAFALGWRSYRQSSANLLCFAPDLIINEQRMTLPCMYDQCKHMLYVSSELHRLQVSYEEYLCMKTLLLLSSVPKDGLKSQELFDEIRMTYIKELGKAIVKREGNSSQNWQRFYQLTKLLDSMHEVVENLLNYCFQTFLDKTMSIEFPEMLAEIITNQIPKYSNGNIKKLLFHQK
Procedure, shortened: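 Translocation of GR-ED fusion to nuclear EA restores b-gal, read by luminescence after 1 h room-temperature detection. Engineered CHO-K1 biosensor cells, 1,000/well, exposed 2 h at 37 C to titrations up to 46 uM final.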

[6] = target: Mitogen-activated protein kinase 10 (Mus musculus) (UniProt Q61831); assay: JNK3 AlphaScreen Assay (AID 530; active = well fitted curve in either direction with a large enough effect, not every such curve was filed as active;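 also: kinase came from lysate of stimulated human HepG2 cells; signal reports phosphorylation of biotinylated GST-cJun 1-79 at Ser73 with 10 µM ATP; % is scaled to controls: 0 for no effect and ±100 for the full control effect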); details: JNK3 lysate, c-Jun phosphorylation; series mostly up to 57.1 µM
Procedure, shortened: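 Room-temperature AlphaScreen kinase assay; pre-activated HepG2 lysate as JNK3 source, biotin-GST-cJun(1-79) substrate, 10 uM ATP, compound 15 min preincubation.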

[7] = target: Cytochrome P450 3A4 (Homo sapiens) (UniProt P08684); assay: qHTS Assay for Activators of Cytochrome P450 3A4 (AID 885); details: recombinant CYP3A4, Luciferin-PPXE luminescence, 60 min; series mostly up to 57.1 µM; also: nearly all actives have a fitted effect of over 65% in size; also: potency is read from the fitted curve at half-maximal effect
Sequence of Cytochrome P450 3A4 (Homo sapiens) (P08684 whole entry, looked up): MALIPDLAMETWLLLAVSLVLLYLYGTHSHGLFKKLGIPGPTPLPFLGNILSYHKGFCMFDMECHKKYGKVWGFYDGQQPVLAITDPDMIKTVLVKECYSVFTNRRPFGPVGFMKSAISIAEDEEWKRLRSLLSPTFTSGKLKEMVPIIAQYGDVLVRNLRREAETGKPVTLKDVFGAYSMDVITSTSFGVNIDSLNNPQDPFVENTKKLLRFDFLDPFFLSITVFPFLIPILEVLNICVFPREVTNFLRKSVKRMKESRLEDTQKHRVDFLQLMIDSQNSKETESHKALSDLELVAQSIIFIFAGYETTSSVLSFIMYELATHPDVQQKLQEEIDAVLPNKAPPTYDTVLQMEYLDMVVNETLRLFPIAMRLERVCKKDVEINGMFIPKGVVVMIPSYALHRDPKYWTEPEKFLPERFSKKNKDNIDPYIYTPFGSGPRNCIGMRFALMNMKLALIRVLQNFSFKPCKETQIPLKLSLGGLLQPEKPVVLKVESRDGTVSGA
Procedure, shortened: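 Quantitative HTS format: compounds preincubated with 20nM human CYP3A4 and Luciferin-PPXE substrate at KM, reaction started by NADPH regeneration, stopped after 60 min, luciferase luminescence read 20 min later.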

[8] = qHTS Assay for Lipid Storage Modulators (AID 1519; calls by dose curve); details: Drosophila S3 cells, BODIPY lipid droplet/cell ratio, laser cytometry, cells loaded with oleic acid; for activity change, negative = inhibition: at 57.5 µM (top of the series)
Procedure, shortened: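 Cells seeded at 5,000 per well were treated with compounds over a concentration series and loaded with oleic acid (400 uM, as added). Lipid droplet fluorescence (488 nm excitation, 500-530 nm channel) was read by laser-scanning cytometry and normalized to 20 uM Triacsin C.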

[9] = Primary qHTS for small molecule stabilizers of the endoplasmic reticulum resident proteome: Secreted ER Calcium Modulated Protein (SERCaMP) assay (AID 1508630); details: SH-SY5Y GLuc-SERCaMP (Gaussia luciferase released on ER calcium loss) secretion, thapsigargin, luminescence; series mostly up to 38.4 µM; also: % is scaled to controls: 0 for no effect and ±100 for the full control effect
Procedure, shortened: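 GLuc-SERCaMP-expressing SH-SY5Y cells, pretreated 16 h with compound, are challenged with thapsigargin to empty ER calcium stores; after 4 h, coelenterazine is added directly to the medium and luminescence is imaged.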

[10] = target: Rap guanine nucleotide exchange factor 3 (Homo sapiens) (UniProt O95398); assay: Confirmatory qHTS for agonist of cAMP-regulated guanine nucleotide exchange factor 3 (EPAC1) (AID 1645881); details: EPAC1 Rap1B BODIPY-GDP exchange fluorescence, 100% = cAMP control response; series mostly up to 154 µM;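 also: EPAC1 catalysed release of BODIPY-GDP from Rap1B seen as fluorescence loss; nearly all actives have a fitted effect of over 75% in size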
Sequence of Rap guanine nucleotide exchange factor 3 (Homo sapiens) (O95398 whole entry, looked up): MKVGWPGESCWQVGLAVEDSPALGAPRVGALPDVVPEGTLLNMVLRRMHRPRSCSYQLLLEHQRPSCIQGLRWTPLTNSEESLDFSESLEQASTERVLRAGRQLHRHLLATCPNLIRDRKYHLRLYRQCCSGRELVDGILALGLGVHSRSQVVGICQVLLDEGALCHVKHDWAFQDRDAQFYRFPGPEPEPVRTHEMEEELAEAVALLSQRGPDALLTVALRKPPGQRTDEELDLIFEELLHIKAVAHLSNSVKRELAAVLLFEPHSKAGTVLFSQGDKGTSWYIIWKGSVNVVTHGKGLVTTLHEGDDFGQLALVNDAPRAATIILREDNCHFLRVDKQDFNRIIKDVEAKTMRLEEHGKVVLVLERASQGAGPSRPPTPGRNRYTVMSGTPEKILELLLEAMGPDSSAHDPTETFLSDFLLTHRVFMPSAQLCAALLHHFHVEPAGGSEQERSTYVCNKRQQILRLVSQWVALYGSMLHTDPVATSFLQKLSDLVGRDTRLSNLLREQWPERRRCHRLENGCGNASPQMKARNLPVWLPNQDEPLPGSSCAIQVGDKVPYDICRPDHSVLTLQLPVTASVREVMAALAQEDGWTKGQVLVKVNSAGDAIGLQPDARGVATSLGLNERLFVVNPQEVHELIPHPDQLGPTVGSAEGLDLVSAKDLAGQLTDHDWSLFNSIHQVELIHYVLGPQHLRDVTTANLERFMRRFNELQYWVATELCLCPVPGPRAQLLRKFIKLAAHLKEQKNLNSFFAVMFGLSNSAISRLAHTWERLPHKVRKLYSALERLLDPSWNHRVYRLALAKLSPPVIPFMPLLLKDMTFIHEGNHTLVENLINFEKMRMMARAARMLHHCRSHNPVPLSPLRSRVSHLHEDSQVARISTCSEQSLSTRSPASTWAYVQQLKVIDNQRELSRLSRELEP

[11] = target: Rap guanine nucleotide exchange factor 4 (Homo sapiens) (UniProt Q8WZA2); assay: Confirmatory qHTS for agonist of cAMP-regulated guanine nucleotide exchange factor 4 (EPAC2) (AID 1645884); details: EPAC2 GEF activity, Rap1B-BODIPY-GDP fluorescence, percent relative to cAMP agonist control; series mostly up to 154 µM;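 also: nucleotide exchange releases bodipy-GDP from Rap1 and this lowers its fluorescence; % is scaled to controls: 0 for no effect and ±100 for the full control effect; nearly all actives have a fitted effect of over 65% in size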
Sequence of Rap guanine nucleotide exchange factor 4 (Homo sapiens) (Q8WZA2 whole entry, looked up): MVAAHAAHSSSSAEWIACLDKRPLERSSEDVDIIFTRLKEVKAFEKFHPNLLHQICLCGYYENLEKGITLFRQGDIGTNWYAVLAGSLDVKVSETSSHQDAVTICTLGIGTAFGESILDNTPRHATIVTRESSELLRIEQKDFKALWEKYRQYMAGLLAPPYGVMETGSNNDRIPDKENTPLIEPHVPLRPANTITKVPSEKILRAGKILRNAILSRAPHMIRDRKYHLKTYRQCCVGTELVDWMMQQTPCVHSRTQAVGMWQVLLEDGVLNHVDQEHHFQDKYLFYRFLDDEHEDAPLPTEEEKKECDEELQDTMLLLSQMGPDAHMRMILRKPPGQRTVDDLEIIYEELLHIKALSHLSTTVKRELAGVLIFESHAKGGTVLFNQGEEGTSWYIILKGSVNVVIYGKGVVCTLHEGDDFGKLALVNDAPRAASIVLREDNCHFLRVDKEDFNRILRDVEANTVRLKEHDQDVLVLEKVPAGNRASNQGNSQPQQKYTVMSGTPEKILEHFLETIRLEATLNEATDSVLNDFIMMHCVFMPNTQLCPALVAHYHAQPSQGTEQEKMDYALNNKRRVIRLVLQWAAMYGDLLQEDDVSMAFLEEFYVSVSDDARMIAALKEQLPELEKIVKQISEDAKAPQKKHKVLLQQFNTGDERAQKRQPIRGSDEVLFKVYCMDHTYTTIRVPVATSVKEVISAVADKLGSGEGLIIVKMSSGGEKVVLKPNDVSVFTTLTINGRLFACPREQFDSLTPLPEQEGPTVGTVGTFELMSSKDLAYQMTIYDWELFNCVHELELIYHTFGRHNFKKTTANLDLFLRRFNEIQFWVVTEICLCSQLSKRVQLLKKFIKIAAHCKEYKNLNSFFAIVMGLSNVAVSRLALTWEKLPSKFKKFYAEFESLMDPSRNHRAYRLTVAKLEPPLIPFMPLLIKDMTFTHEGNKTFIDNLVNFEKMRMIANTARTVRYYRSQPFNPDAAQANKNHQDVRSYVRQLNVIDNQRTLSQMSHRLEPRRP

[12] = target: Rap guanine nucleotide exchange factor 4 (Homo sapiens) (UniProt Q8WZA2); assay: Confirmatory qHTS for antagonist of cAMP-regulated guanine nucleotide exchange factor 4 (EPAC2) (AID 1645885); details: EPAC2 Rap1B-BODIPY-GDP exchange fluorescence, biochemical; series mostly up to 114 µM; also: % is scaled to controls: 0 for no effect and ±100 for the full control effect; nearly all actives have a fitted effect of over 25% in size
[13] = NFAT Signaling Pathway (AID 444; active = well fitted curve in either direction with a large enough effect, not every such curve was filed as active); details: Jurkat NFAT-bla M1, carbachol, beta-lactamase ratio, 5 h; at 7.69 µM (top of the series) unless noted
Procedure, shortened: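 Read-out: CCF4 FRET ratio (460 nm/530 nm) after 1 h RT dye loading, used for %activity and AC50 from titration series. Cells: Jurkat NFAT-β-lactamase/M1 line, treated with compound plus 1 uM carbachol for 5 h, 37 °C.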

[14] = target: Glucocorticoid receptor (Homo sapiens) (UniProt P04150); assay: GR-GFP Redistribution (AID 450;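 active = compounds whose dose series gives a full or clear partial fitted curve of increased nuclear translocation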; also: potency is read from the fitted curve at half-maximal effect); details: U2OS GR-GFP nuclear translocation, laser cytometry, 2 h
[15] = target: 3',5'-cyclic-AMP phosphodiesterase 4B (Homo sapiens) (UniProt Q07343); assay: qHTS Assay for Inhibitors of PDE-IV (AID 607; active = well fitted activation curve with a large enough effect in the main read-out, with a control signal flat, not every such curve was filed as active; also: % of control where 0% means no effect); details: HEK293 ACTOne CNG channel cells, membrane potential fluorescence; series mostly up to 22.9 µM
Sequence of 3',5'-cyclic-AMP phosphodiesterase 4B (Homo sapiens) (Q07343 whole entry, looked up): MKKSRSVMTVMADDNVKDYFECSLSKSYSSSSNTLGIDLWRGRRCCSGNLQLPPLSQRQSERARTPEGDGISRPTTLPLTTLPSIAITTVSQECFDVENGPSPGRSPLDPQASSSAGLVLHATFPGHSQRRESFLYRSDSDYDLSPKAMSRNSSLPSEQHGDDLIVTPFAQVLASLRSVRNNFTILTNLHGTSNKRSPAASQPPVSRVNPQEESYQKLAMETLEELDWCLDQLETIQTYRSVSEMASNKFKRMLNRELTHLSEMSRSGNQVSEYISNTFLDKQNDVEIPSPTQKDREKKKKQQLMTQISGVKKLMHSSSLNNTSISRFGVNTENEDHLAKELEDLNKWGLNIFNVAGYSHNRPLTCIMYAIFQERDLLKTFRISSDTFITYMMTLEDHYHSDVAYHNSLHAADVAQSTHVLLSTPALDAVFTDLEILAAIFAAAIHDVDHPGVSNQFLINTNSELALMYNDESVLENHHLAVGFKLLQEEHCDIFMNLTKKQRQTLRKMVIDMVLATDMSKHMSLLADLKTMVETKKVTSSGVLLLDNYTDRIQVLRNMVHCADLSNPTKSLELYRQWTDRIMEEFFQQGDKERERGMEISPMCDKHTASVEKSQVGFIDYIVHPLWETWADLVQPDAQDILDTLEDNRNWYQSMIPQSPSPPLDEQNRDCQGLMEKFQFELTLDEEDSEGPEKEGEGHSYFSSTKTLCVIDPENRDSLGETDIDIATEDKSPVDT
Procedure, shortened: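 Live HEK293 cells with a modified cyclic nucleotide-gated (CNG) channel report intracellular cAMP via membrane-potential dye fluorescence (ex 535/em 590 nm). Endogenous PDE-IV was targeted. Compounds were tested at up to 22.9 uM final; RO 20-1724 100 uM served as control.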

[16] = target: Dual specificity protein kinase CLK4 (Homo sapiens) (UniProt Q9HAZ1); assay: qHTS Assay for Inhibitors of CDC-like Kinase 4 (Kinase-Glo Assay) (AID 1770); details: recombinant Clk4, Kinase-Glo ATP depletion luminescence; series mostly up to 66.7 µM; also: % is scaled to controls: 0 for no effect and ±100 for the full control effect; nearly all actives have a fitted effect of over 65% in size
Sequence of Dual specificity protein kinase CLK4 (Homo sapiens) (Q9HAZ1 whole entry, looked up): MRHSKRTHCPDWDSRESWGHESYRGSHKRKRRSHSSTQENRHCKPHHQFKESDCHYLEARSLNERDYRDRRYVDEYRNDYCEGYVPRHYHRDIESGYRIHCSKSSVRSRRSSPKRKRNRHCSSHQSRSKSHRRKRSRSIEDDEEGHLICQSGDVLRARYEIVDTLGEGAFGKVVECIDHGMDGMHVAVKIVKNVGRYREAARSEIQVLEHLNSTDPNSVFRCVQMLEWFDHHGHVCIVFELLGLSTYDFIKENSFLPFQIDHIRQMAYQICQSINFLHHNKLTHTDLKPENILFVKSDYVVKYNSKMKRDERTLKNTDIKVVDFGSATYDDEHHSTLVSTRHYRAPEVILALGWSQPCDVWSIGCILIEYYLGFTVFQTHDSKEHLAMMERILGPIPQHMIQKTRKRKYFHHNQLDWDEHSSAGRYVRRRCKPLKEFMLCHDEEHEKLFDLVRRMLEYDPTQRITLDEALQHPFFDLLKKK
Procedure, shortened: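 Luminescent ATP-depletion read-out (Kinase-Glo) after 4.5 h room-temperature reaction of Clk4 (25 nM final) with RS peptide (100 uM) and ATP (1 uM), pH 7.5 Tris buffer with MgCl2 and DTT.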

[17] = target: Dual specificity protein kinase CLK4 (Homo sapiens) (UniProt Q9HAZ1); assay: qHTS Assay for Inhibitors of CDC-like Kinase 4 (ADP-Glo Assay) (AID 1771); details: recombinant CLK4, ADP-Glo luminescence; series mostly up to 80 µM; also: % is scaled to controls: 0 for no effect and ±100 for the full control effect; nearly all actives have a fitted effect of over 70% in size
Procedure, shortened: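 Kinase reaction: Clk4 at 25 nM, RS repeat peptide substrate at 100 uM, ATP at 1 uM, 1 hr, room temperature. Product ADP detected as luciferase signal via ADP-Glo.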

[18] = target: Dual specificity protein kinase CLK4 (Homo sapiens) (UniProt Q9HAZ1); assay: qHTS Assay for Inhibitors of CDC-like Kinase 4 (ADP-FP Assay) (AID 1795); details: Transcreener ADP fluorescence polarization; series mostly up to 50 µM;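 also: recombinant human CLK4 phosphorylating RS repeat peptide at 1 µM ATP; % is scaled to controls: 0 for no effect and ±100 for the full control effect; nearly all actives have a fitted effect of over 60% in size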
Procedure, shortened: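 Kinase activity was measured as ADP production using Transcreener orange tracer (4 nM) and ADP antibody (1 ug/mL) fluorescence polarization, with ADP calculated from a calibration curve. The 1 h reaction contained 6.25 nM Clk4, 1 uM ATP and 100 uM RS peptide at pH 7.5 with Mg2+.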

[19] = target: Ubiquitin carboxyl-terminal hydrolase 1 (Homo sapiens) (UniProt O94782); assay: Inhibitors of USP1/UAF1: Pilot qHTS (AID 504865); details: purified USP1/UAF1, Ub-rhodamine cleavage fluorescence; series mostly up to 54.9 µM; also: nearly all actives have a fitted effect of over 35% in size; also: potency is read from the fitted curve at half-maximal effect
Procedure, shortened: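 Deubiquitinase activity followed as kinetic rhodamine fluorescence release from 150 nM Ub-Rho. 1 nM USP1/UAF1 with compound, after 15 min room-temperature preincubation, in HEPES pH 7.8 buffer containing TCEP, EDTA, BSA and Tween-20.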

[20] = target: Cytochrome P450 3A4 (Homo sapiens) (UniProt P08684); assay: qHTS Assay for Inhibitors and Substrates of Cytochrome P450 3A4 (AID 884); details: recombinant CYP3A4, Luciferin-PPXE luminescence; series mostly up to 57.1 µM; also: % is scaled to controls: 0 for no effect and ±100 for the full control effect; nearly all actives have a fitted effect of over 50% in size
Procedure, shortened: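 20 nM human CYP3A4 with 25 uM Luciferin-PPXE (at KM) in 200 mM KPO4, preincubated 10 min with compound; NADPH regeneration started a 60 min RT reaction. Luciferin detected by luminescence, normalized to 57 uM ketoconazole as full inhibition.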

[21] = measured here: cell count channel max response
[22] = measured here: lipid channel max response

O=C(Oc1ccccc1)N1CCC2(CCCN(c3ccccc3)C2)CC1
Potency [1]: > 11.4 µM (inactive)
activity change, negative = inhibition [2]: 8.28% (inactive)
Potency [3]: 15.8 µM (active)
activity, negative = inhibition [4]: 8.61% (inactive)
Potency [5]: > 46 µM (inactive)
outcome [6]: inactive
Potency [7]: inactive
activity change, negative = inhibition [8]: -26.4% (inactive)
max response [8, 21]: 17%
max response [8, 22]: -12.6%
Potency [9]: inactive
outcome [10]: inactive
outcome [11]: inactive
Potency [12]: inactive

Cc1nc2cnc(Oc3ccccc3)nc2n(C)c1=O
Potency [1]: > 11.4 µM (inactive)
activity change, negative = inhibition [2]: -8.04% (inactive)
Potency [3]: 12.6 µM (active)
activity change, negative = inhibition [13]: -5.98% (inactive)
activity, negative = inhibition [4]: -10.2% (inactive)
Potency [14]: > 9.22 µM (inactive)
Potency [5]: > 46 µM (inactive)
outcome [6]: inactive
Potency [15]: inactive
activity change, negative = inhibition [8]: 6.1% (inactive)
max response [8, 21]: 14.9%
max response [8, 22]: 19.9%
Potency [16]: inactive
Potency [17]: inactive
Potency [18]: inactive
Potency [19]: inactive
Potency [9]: inactive

O=C(c1cccc(F)c1)N1CCC2(CC1)CN(c1cccc(-c3ccccc3)c1)C2
Potency [1]: > 11.4 µM (inactive)
activity change, negative = inhibition [2]: -6.1% (inactive)
Potency [3]: 12.6 µM (active)
activity, negative = inhibition [4]: -13.4% (inactive)
Potency [5]: > 46 µM (inactive)
Potency [15]: inactive
Potency [20]: inactive
Potency [7]: 3.16 µM (active)
activity change, negative = inhibition [8]: -19.2% (inactive)
max response [8, 21]: -4.49%
max response [8, 22]: -20.8%
Potency [9]: inactive
outcome [10]: inactive
outcome [11]: inactive
Potency [12]: inactive

O=c1cnc2cnc(Oc3cccc(Cl)c3)nc2n1Cc1ccc(F)cc1
Potency [1]: > 11.4 µM (inactive)
activity change, negative = inhibition [2]: -16% (inactive)
Potency [3]: 15.8 µM (active)
activity change, negative = inhibition [13]: -9.66% (inactive)
activity, negative = inhibition [4]: -7.55% (inactive)
Potency [14]: > 9.22 µM (inactive)
Potency [5]: > 46 µM (inactive)
outcome [6]: inactive
Potency [15]: inactive
Potency [7]: inactive
activity change, negative = inhibition [8]: 3.63% (inactive)
max response [8, 21]: 17.8%
max response [8, 22]: 21.6%
Potency [9]: inactive
outcome [10]: inactive
outcome [11]: inactive

COc1ccc(-c2nc3cnc(N4CCNCC4)nc3n(Cc3cccs3)c2=O)cc1
Potency [3]: 3.98 µM (active)
activity change, negative = inhibition [13]: 182% [activator] (active)
Potency [14]: > 46 µM (inactive)
Potency [5]: > 46 µM (inactive)
outcome [6]: inactive
Potency [15]: inactive
activity change, negative = inhibition [8]: 1.49% (inactive)
max response [8, 21]: 7.67%
max response [8, 22]: 6.52%
Potency [16]: inactive
Potency [17]: inactive
Potency [18]: inactive
Potency [9]: inactive
outcome [10]: inactive

COCC(=O)N1CCC2(CC1)CN(c1ccccn1)C2
Potency [1]: > 11.4 µM (inactive)
activity change, negative = inhibition [2]: -0.233% (inactive)
Potency [3]: inactive
activity change, negative = inhibition [13]: 1.7% (inactive)
activity, negative = inhibition [4]: 9.91% (inactive)
Potency [5]: > 46 µM (inactive)
Potency [15]: inactive
activity change, negative = inhibition [8]: 1.23% (inactive)
max response [8, 21]: 1.59%
max response [8, 22]: 3.63%
Potency [9]: inactive
outcome [10]: inactive
outcome [11]: inactive
Potency [12]: inactive

CC(C)=CCC1=C(O)c2ccccc2C(=O)C1=O
activity change, negative = inhibition [8]: -0.846% (inactive)
max response [8, 21]: -0.752%
max response [8, 22]: 0.642%
Potency [19]: 35.5 µM (active)
Potency [9]: inactive
